Sm TGR block: inhibitors of Schistosoma mansoni thioredoxin glutathione reductase; Q962Y6; AID 485364; purified TGR, DTNB reduction, TNB absorbance 405 nm; Potency, µM (titrated, usually from 114 µM), for inactives: at the top dose activity change, negative = inhibition, hits mostly inhibitors; 360,000 tested, 3% active; also: nearly all actives have a fitted effect of over 60% in size
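First, TGR (20 nM dispensed) and NADPH were mixed with compound. Second, a 15 min room-temperature incubation followed. Third, further NADPH and then DTNB were added to start the reaction. Finally, TNB absorbance was monitored kinetically.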
AmpC no deterg: inhibitors of E. coli AmpC beta-lactamase without detergent; AID 485341; P00811; 330,000 tested, 0.52% active; Potency, µM (highest dose often 57.1 µM), for the others: at the top dose activity change, negative = inhibition, hits mostly inhibitors; AmpC nitrocefin hydrolysis, absorbance 480 nm, 0.0001% Triton;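 also: plate controls were no compound for no effect and no enzyme for full effect; nearly all actives have a fitted effect of over 20% in size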
Target sequence (P00811 whole entry, looked up): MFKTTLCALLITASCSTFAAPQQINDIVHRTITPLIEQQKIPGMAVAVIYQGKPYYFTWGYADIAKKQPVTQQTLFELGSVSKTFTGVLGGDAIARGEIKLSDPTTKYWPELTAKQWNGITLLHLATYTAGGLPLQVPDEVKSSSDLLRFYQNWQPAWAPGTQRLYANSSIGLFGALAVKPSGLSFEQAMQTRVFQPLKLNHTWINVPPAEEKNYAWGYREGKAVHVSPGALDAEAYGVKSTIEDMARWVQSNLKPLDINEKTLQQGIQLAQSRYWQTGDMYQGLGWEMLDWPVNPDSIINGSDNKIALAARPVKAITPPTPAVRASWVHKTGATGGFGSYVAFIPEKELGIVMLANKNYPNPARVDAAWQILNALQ
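20 mM phosphate pH 7.0 + 0.01% (detergent screen) or 0.0001% Triton X-100; 5.3 nM AmpC reagent; cpd preinc 15 min RT; nitrocefin (800 uM stock) to start; A480 q20 s × 4 min; Activity was normalised to no-enzyme and no-compound control wells.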
AmpC inh detg: inhibitors of E. coli AmpC beta-lactamase with detergent; 370,000 tested, 0.041% active; Potency, µM (top dose mostly 114 µM), for inactives: at the top dose activity change, negative = inhibition, most hits filed as inhibitors; AID 485294; AmpC hydrolysis of nitrocefin, absorbance 480 nm, 0.01% Triton; P00811;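 also: 0% = no-compound wells and -100% = no-enzyme wells; nearly all actives have a fitted effect of over 25% in size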
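AmpC (5.3 nM in the dispensed reagent) in 20 mM phosphate pH 7.0 with 0.01% (detergent screen) or 0.0001% Triton X-100 was preincubated with compounds for 15 min at room temperature. Nitrocefin was then added from an 800 uM solution, and hydrolysis was followed at 480 nm.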
An asterisk follows results filed as active; ? = inconclusive; . = no result given. Rows were chosen to be rich in hits. Some 3.3% of all compounds tested hit in one or more screens of this group. Calls follow the shape of the dose curve; as a rule, active = well fitted curve in the direction sought with a large enough effect; inconclusive = small, poorly fitted or top-dose-only effect, or another doubt; inactive = no such curve, though single readings can be large; an effect the other way counts as inactive or inconclusive. Unless noted, % is scaled to controls: 0 for no effect and ±100 for the full control effect; potency is read from the fitted curve at half-maximal effect.

SMILES	Sm TGR block	AmpC no deterg	AmpC inh detg
Cc1cc(C)cc(N2C(=O)CSC23C(=O)N(CC(=O)NCCc2ccccc2)c2ccccc23)c1 (stereo not drawn)	-10%	.	0%
CC(C)c1cc(CNC(=O)CC2C(=O)NCCN2CC2CCCCC2)on1 (stereo not drawn)	50µM*	50%	1%
CCc1ccc(NC(=O)Cn2ccn(-c3ccc(C)c(C)c3)c(=O)c2=O)cc1	6%	.	18%
COc1ccc2c(Sc3ccccc3)c(C(=O)NCCc3ccc(Cl)cc3)[nH]c2c1	6%	.	21%
CN1CCN(c2ccc([N+](=O)[O-])c3no[n+]([O-])c23)CC1	45µM*	-16%	-8%
Cc1ccc(N2C(=O)[C@@H]3C(C(=O)CCN4C(=O)c5ccccc5C4=O)=NN[C@@H]3C2=O)cc1	-21%	-17%	?
Fc1ccc(-c2nc3nc4ccccc4nc3n2Cc2ccco2)cc1	20µM*	16%	-4%
COc1ccc(OC)c(NC(=O)CN2C(=O)COc3ccc(S(=O)(=O)NC4CCCC4)cc32)c1	10%	.	2%
O=C(C1=C[C@@H](c2ccc3c(c2)OCO3)C[C@@H](OCCCCO)O1)N1CCOCC1	45µM*	33%	1%
Cc1ccc(-c2csc(NC(=O)c3cccc(N4C(=O)CCC4=O)c3)n2)o1	8.9µM*	47%	-2%
O=C(O)C1CCC(NSc2ccccc2[N+](=O)[O-])CC1 (stereo not drawn)	?	-27%	?
O=C(O)C1C2C=CC(O2)C1C(=O)Nc1ccc(S(=O)(=O)N2CCc3ccccc32)cc1 (stereo not drawn)	14µM*	-20%	-4%
O=C(NC1CC(=O)N(c2ccc(F)cc2)C1)c1cc2ccccc2o1 (stereo not drawn)	2%	.	1%
COCCCNc1ncnc2c1sc1nc(-c3ccco3)c3c(c12)CC(C)(C)OC3	16µM*	125%	4%
O=C(/C=C/c1ccco1)Nc1ccc(N2CCCC2)cc1	-27%	-24%	-14%
CC(C)(C)CC(=O)NCC(c1ccc2c(c1)OCO2)N1CCOCC1 (stereo not drawn)	7%	.	4%
CC(=O)c1ccc(-n2c(CCC(=O)O)ccc2-c2ccccc2)cc1	40µM*	-15%	-2%
Oc1ccc(CN2CCC(Cc3ccccc3)CC2)c2cccnc12	7.9µM*	-21%	8%
O=S(=O)(NCC(c1ccco1)N1CCCCC1)c1cccc(C(F)(F)F)c1 (stereo not drawn)	-13%	1%	1%
Oc1cc2c(cc1C(c1ccc(Cl)c(Cl)c1)N1CCCC1)OCO2 (stereo not drawn)	0.5µM*	-43%	0%
Cc1ccc(CNC(=O)[C@H](C)[C@H]2C[C@]2(C)[C@H](NC(=O)OCc2ccccc2)c2ccccc2)o1	32µM*	26%	?
O=C(c1ccco1)N(Cc1cc2ccccc2[nH]c1=O)CC1CCCO1 (stereo not drawn)	-7%	-9%	?
Cc1cc(C(F)F)nn1CC(=O)NCc1ccco1	-11%	-3%	?
COc1ccc(Cc2c3cc(OC)c(OC)cc3cc[n+]2C)cc1OC	13µM*	-23%	-6%
COc1cc(NC(=O)CSc2nc3ccccc3nc2Cc2ccccc2OC)cc(OC)c1	-5%	.	-4%
SMILES	Sm TGR block	AmpC no deterg	AmpC inh detg
CCN(CC)S(=O)(=O)c1ccc(NC(=O)[C@H](CSCc2ccccc2)N2Cc3ccccc3C2=O)cc1	-2%	.	19%
c1ccc(C[C@H]2CNCCN2CC2(c3ccccc3)CC2)cc1	45µM*	4%	-9%
Cc1ccc(-n2c(=O)c3ccc(C(=O)NCc4ccccc4Cl)cc3n(CC(=O)Nc3cccc(F)c3)c2=O)cc1	4%	.	4%
CCc1ccccc1NC(=O)CN(Cc1ccccc1)S(=O)(=O)c1ccc2nc(C)sc2c1	-4%	.	0%
OCCC1CN(CC#Cc2ccccc2)CCN1Cc1ccccc1F (stereo not drawn)	20µM*	81%	-2%
COc1cc(/C=C2\C(=O)NC(=O)N(c3ccccc3)C2=O)c([N+](=O)[O-])cc1OC	1.6µM*	-31%	-1%
O=C(c1nnsc1S(=O)(=O)c1ccc(Cl)cc1)N1CCOCC1	11µM*	-12%	2%
CCn1nc(C)c(CCN(C)C(=O)Nc2cc(C)cc(C)c2)c1C	-16%	.	9%
O=C(Nc1noc2ccccc12)c1ccc(F)cc1	-2%	.	12%
Cc1nn(-c2ccc(N3CCCC3)nn2)c(C)c1CCC(=O)N1CCN(c2ccccc2)CC1	-2%	.	0%
CCc1ccc(OCC(=O)NCC(c2ccc(OC)cc2)N2CCOCC2)cc1 (stereo not drawn)	-5%	.	0%
COCCNC(=O)CCc1c(C)n(C)c2cc(-c3cc(OC)c(OC)c(OC)c3)nn2c1=O	1%	.	-1%
CCc1c(C)c(C#N)c2nc3ccccc3n2c1NCc1ccccn1	.	-12%	-15%
CCOc1ccc(N(CC(=O)Nc2ccccc2CC)S(=O)(=O)c2c(C)noc2C)cc1	0%	.	-7%
Cc1ccc(Cn2c(SCC(=O)NCc3ccccc3Cl)nc3ccsc3c2=O)cc1	0%	.	3%
CC(C)c1ccc(NC(=O)C(c2ccc3c(c2)OCO3)N2CCCCC2)cc1 (stereo not drawn)	0%	0%	?
CCc1ccc(NC(=O)c2sc3ncnc(N(C)C4CCCCC4)c3c2C)cc1	0%	.	-3%
CCCCNC(=O)N(O)C1N(/N=C/c2ccco2)C(=S)SC1(C)C (stereo not drawn)	28µM*	-21%	-4%
Cc1ccc(CNC(=O)CSC2=Nc3ccccc3N=C(c3ccc(F)cc3)C2)cc1	-31%	.	20%
Cc1c(C(=O)N2CCC(C(=O)Nc3ccc(F)cc3)CC2)sc2nc[nH]c(=O)c12	5%	.	1%
O=C(/C(=C(\[O-])c1ccccc1)[n+]1ccc2ccccc2c1)c1ccc([N+](=O)[O-])cc1	-9%	-10%	-11%
CCCN(CC(=O)Nc1ccccc1C)C(=O)COc1c(C)cccc1C	-6%	3%	?
Cc1ccc(-n2nc3c(=O)n(C(C)C(=O)NCc4ccc(OC(C)C)cc4)nc(C)c3c2C)cc1 (stereo not drawn)	-14%	.	-7%
S=C(NCc1ccccc1)NNc1ccccc1	?	-34%	-3%
Cc1nc([N+](=O)[O-])c(Br)n1CC(=O)c1ccc(Cl)cc1	7.1µM*	0%	?
SMILES	Sm TGR block	AmpC no deterg	AmpC inh detg
COc1ccc(OCC(=O)Nc2cc(-c3nc4ccccc4o3)ccc2Cl)cc1	3%	.	-1%
O=C(Cn1nc(C(F)(F)F)c2c1CCCC2)Nc1ccc(F)c(Cl)c1	0%	.	8%
Cc1ccsc1CCN1C(=O)N(c2ccc(F)cc2)C(=O)C1CC(=O)Nc1ccccc1 (stereo not drawn)	8%	.	-1%
O=C(c1ccc2nc(-c3ccco3)c(-c3ccco3)nc2c1)N1CCN(c2ncccn2)CC1	10µM*	128%	?
Cn1cc(/C=C2\SC(=O)N(c3ccccc3)C2=O)c2ccccc21	-14%	-34%	-5%
CNc1ccc(Br)cc(C(=O)/C=C/c2cccc(OC)c2OC)c1=O	7.1µM*	-31%	-5%
CCOC(=O)c1c(Nc2ccccc2)nnc(-c2ccccc2)c1-c1ccccc1	4%	.	5%
